Compound activity as filed in PubChem BioAssay.
TbREL1 inh = TbREL1 RNA ligase inhibitors, primary screen, biochemical, FRET fluorescence; RNA-editing ligase 1, mitochondrial (Trypanosoma brucei brucei), P86926; TbREL1 RNA ligation; inhibition, % at 9.66 µM; 89,000 tested, 0.49% active;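 active = inhibition above the mean inhibition across all screened compounds plus 3 SD, cut at about 11% in these data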;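 also: 0% = plate median of test wells and 100% = NSC42067 control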
Target sequence (P86926 whole entry, looked up): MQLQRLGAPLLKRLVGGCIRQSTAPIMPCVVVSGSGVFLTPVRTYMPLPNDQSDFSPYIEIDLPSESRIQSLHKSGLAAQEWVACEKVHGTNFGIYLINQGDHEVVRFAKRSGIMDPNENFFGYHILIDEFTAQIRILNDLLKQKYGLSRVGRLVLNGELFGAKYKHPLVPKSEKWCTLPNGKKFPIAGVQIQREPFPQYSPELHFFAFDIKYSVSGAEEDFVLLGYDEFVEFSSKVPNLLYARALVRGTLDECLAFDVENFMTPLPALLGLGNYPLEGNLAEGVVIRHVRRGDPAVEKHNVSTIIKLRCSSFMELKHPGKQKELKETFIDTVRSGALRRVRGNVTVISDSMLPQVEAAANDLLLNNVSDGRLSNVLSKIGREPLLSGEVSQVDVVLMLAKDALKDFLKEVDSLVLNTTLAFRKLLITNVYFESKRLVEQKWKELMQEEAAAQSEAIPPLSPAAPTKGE
TbREL1 confirm = TbREL1 RNA ligase inhibitors, confirmation, biochemical, FRET fluorescence, triplicate; inhibition, % at 9.66 µM; 390 tested, 37% active; TbREL1 RNA ligation; shares compounds with TbREL1 inh; AID 1117282, 2014;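 active = mean inhibition across replicates above a set limit taken from the earlier primary screen, cut at about 11% in these data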;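 also: 0% = REL1 with substrate and DMSO and 100% = REL1 plus control inhibitor NSC42067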
Starred values were filed as active, the others as inactive. This is one part of a sample in which hits are shown more often than they occur.

SMILES | TbREL1 inh | others
CN(C)c1ccc(/C=N\NC(=O)c2cccc(S(=O)(=O)N(C)C)c2)cc1 | -5.0
O=C(c1ccccc1-c1nc(-c2ccc(F)cc2)no1)N1CCCC1 | -0.8
CCCCCCCCN1C(=O)[C@@H](CC(=O)N2CCN(C(=O)c3ccco3)CC2)C[C@@]2(C(=O)OC)C1=C[C@H](C(C)C)O[C@@H]2C1CC1 | -3.1
COC(=O)C1=C(C)N(Cc2ccccc2)C(=NCc2ccccc2)N[C@H]1c1ccccc1 | 5.3
CCCCC[C@H](C)N1C[C@H](COCc2ccccc2)Oc2cc(N3CC[C@H](N(C)C)C3)ccc2S1(=O)=O | 2.4
COc1ccc(/C=C/C(=O)OCC(=O)c2ccc3c(c2)NC(=O)CO3)c(OC)c1 | 1.0
O=C(Nc1ccc(Cl)cc1)C(Cl)C(=O)c1ccccc1 (centres undefined) | 11.7* | TbREL1 confirm=7.8
Cc1nc(N)nc(N)c1/C=C/C(C)(C)c1ccc(Cl)cc1 | 14.8* | TbREL1 confirm=7.5
COc1ccc(CC2CCN(c3ncnc4sccc34)CC2)cc1 | 0.5
Oc1ccc(Cl)c2cccnc12 | 1.0
Cc1ccc(-n2c(SCC(=O)c3ccc(O)c(O)c3)nnc2-c2ccccc2)cc1 | -4.1
COc1ccccc1CNC(=O)CCC(=O)Nc1nnc(C(C)C)s1 | -2.1
COC(=O)[C@H](Cc1ccc(O)cc1)NC(=O)Cn1ccc(NC(=O)OCc2ccccc2)nc1=O | -0.4
COC(=O)C1=C(C)N(C)C(=NCc2ccccc2C(F)(F)F)NC1c1cccc(F)c1 (centres undefined) | 13.4* | TbREL1 confirm=17.6*
CC(Nc1cc(N2CCNCC2)ccc1[N+](=O)[O-])c1ccccc1 (centres undefined) | 4.0
Cc1ccccc1NC(=S)N(CCN(C)C)C(C)c1cccnc1 (centres undefined) | -5.9
CCOC(=O)c1c(C)n(C)c2ccc(OCC(N)=O)cc12 | 6.0
COc1ccc(C2C(C(=O)N3CCN(c4ccccc4Cl)CC3)CC(=O)N2c2ccc(OC)cc2)cc1 (centres undefined) | -2.2
COc1cc(-n2c(C)nc3cc(C(=O)N4CCCCC4)ccc32)cc(OC)c1OC | -2.0
CCCCC(=O)N1CCC(NS(=O)(=O)c2ccc3c(c2)CCN3C(C)=O)CC1 | 3.6
O=c1cc(-c2ccc(O)c(O)c2)oc2cc(O)c([C@@H]3O[C@H](CO)[C@@H](O)[C@H](O)[C@H]3O)c(O)c12 | 47.6*
C=CCc1c(C)nc2cc(-c3ccc(C)cc3)[nH]n2c1=O | -1.3
O=C1C(Cc2ccccc2)S/C(=N/N=C/c2ccco2)N1c1ccccc1 (centres undefined) | -3.5
CC(C)C[C@H](NC(C)(C)C(=O)NC1CCCCC1)C(=O)NCC(c1ccccc1)c1ccccc1 | 9.1
COc1ccc(-n2c(COc3ccccc3)nnc2SCC(=O)Nc2ccccc2-c2ccccc2)cc1 | 7.7
SMILES | TbREL1 inh | others
O=C1CCC(CNc2ccccc2)N1c1ccccc1 (centres undefined) | -5.7
O=C(Cn1nnc(-c2ccc(N3CCOCC3)cc2)n1)c1ccc(F)cc1 | -3.6
Cc1ccc(F)cc1C(=O)N(Cc1ccccn1)CC1CCCO1 (centres undefined) | -2.8
O=C(/C=C/c1ccc(Cl)cc1)NCCc1ccccc1 | 0.0
Cc1ccc(S(=O)(=O)N2CCCC2C(=O)N2CCN(c3ccccc3)CC2)cc1 (centres undefined) | -2.1
CCNC(=S)NNC(=O)CSc1nc2ccccc2c(=O)n1-c1ccc(Cl)cc1 | -1.0
O=C1CC(=O)N(Cc2cccs2)C(=O)N1 | 3.6
Cc1ccsc1-c1nc(C(N)=O)c2[nH]c(=O)n(-c3ccc(Cl)cc3)c2n1 | 26.6* | TbREL1 confirm=-0.3
O=C(Nc1ccc(N2C(=O)CC3(CCCCC3)C2=O)c(Cl)c1)c1ccccn1 | 7.7
Cc1ccc(OCC(O)Cn2c(=N)n(CCN3CCCCC3)c3ccccc32)cc1 (centres undefined) | 8.8
CCCCCCCCN1C(=O)[C@@H](CC(=O)N2CCSCC2)C[C@@]2(C(=O)OC)C1=C[C@H](C(C)C)O[C@@H]2C1CC1 | 7.6
CCOC(=O)Cn1c(=NC(=O)CC)sc2c(C)cc(C)cc21 | -1.5
Cc1c(Cl)cccc1NC(=S)N(CCN(C)C)C(C)c1ccccn1 (centres undefined) | 5.7
CCN(C(=O)COC(=O)c1ccc(Sc2ncn[nH]2)c([N+](=O)[O-])c1)c1ccccc1C | -2.8
O=C(c1ccc(Br)o1)N1CCN(Cc2ccc3c(c2)OCO3)CC1 | 27.4*
COC(=O)C1=C(C)N(C)C(=NCC2CC2)NC1c1ccccc1C(F)(F)F (centres undefined) | -1.6
CCS(=O)(=O)n1nc(-c2ccc(Cl)cc2)nc1N | -0.1
COc1ccc(Oc2c(Cl)cnn(-c3ccc(C(C)C)c(C)c3)c2=O)cc1 | 2.6
CC1(C)CC(NC(=O)c2cccc(S(=O)(=O)N(Cc3ccccc3)c3ccccc3)c2)CC(C)(C)N1 | 13.4* | TbREL1 confirm=6.3
CCC(=O)Nc1cc(C)c(NC(=O)C23CC4CC(CC(C4)C2)C3)cn1 | -3.1
COc1ccc(OC)c(-c2cc(C(=O)N3CCOCC3)no2)c1 | 100.1* | TbREL1 confirm=1.1
Nc1[nH]nc2nnc(-c3c(-c4ccccc4)nn4ccccc34)cc12 | 3.6
Oc1ccc(-c2cn3c(n2)SCC3)cc1O | 17.0* | TbREL1 confirm=40.6*
CCOc1ccc(NC(=O)CSc2nncc(=O)n2N)cc1 | 11.2* | TbREL1 confirm=1.1
Cc1ccc(NC(=O)OC2CC3CC2[C@H]2CCCCN2[C@H]3Cc2ccccc2)cc1 (some centres undefined) | 2.2
SMILES | TbREL1 inh | others
COC(=O)C1=C(C)N(C)C(=NCc2cccc(C(F)(F)F)c2)NC1c1ccccc1C(F)(F)F (centres undefined) | 10.8
C=CC[C@]1(O)C(=O)N(c2ccccc2)c2ccccc21 | 3.0
c1ccc2c(C[C@@H]3CNCCN3CCCCC3CCCCC3)cccc2c1 | 13.6* | TbREL1 confirm=10.6
CNC(=O)[C@@H]1CC=C[C@@H]2CCN(c3ccccc3)C(=O)[C@@H]21 | -1.8
CC(C)CCOc1ccc(-c2c(=O)n(OCc3ccc([N+](=O)[O-])cc3)c3ccccc3[n+]2[O-])cc1 | -1.5
Cc1cccc(C(=O)Oc2ccc(/C=N/NC(=O)c3ccc(O)cc3)cc2)c1 | -4.0
Cc1cccc2c1CCC1CN(Cc3ccccc3)S(=O)(=O)N21 (centres undefined) | 3.0
C/C=C(/C)C(=O)Nc1cccc(C2=NOC3(C2)C[C@H](C(N)=O)N(C(=O)c2ccccc2)C3)c1 (some centres undefined) | -2.2
COc1cccc(-c2cc3nc(-c4ccco4)cc(N4CCN(C(C)=O)CC4)n3n2)c1 | 6.0
CO[C@H]([C@H](C)/C=C/N(C)C=O)[C@@H](C)C(=O)CC[C@H](C)[C@H](O)[C@H](C)[C@H]1OC(=O)/C=C/C(C)=C/C[C@H](O)C[C@@H]2C=CC[C@@H](C[C@H](OC)[C@@]3(CO3)[C@@H](OC)C[C@@H](OC)[C@@H]1C)O2 | -0.6
CN1C2=NC(c3ccccc3)CC(=O)N2/C(=C\c2ccccc2)C1c1ccccc1C(F)(F)F (centres undefined) | 1.7
COc1cc(/C=N/NC(=O)c2cc(-c3ccco3)nc3ccccc23)cc(OC)c1O | -2.9
O=S(=O)(c1ccc(Cl)cc1)N1CCN(Cc2ccc(O)c3ncccc23)CC1 | 0.1
CC1=C(C(=O)N(C)C)CC(CC(=O)NCCCN(C)C)C(=O)N1Cc1ccc(F)cc1 (centres undefined) | 3.8
